# Source: PubChem (several laboratories)
# Sampled rows, rich in hits. Any-hit rate of the full collection: about 2.4%.
# HMGR II inh: blocks class II HMG-CoA reductase of Enterococcus faecalis; inhibition, % at 10 µM; purified E. faecalis HMGR, NADPH absorbance 340 nm kinetic; 190,000 tested, 0.41% active;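 active = inhibition above a set limit, the median over all tested compounds plus 3 SD, cut at about 9.5% in these data; inconclusive = no clear call, values can overlap the other calls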;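 note: enzyme runs in reverse so mevalonate oxidation gives rising NADPH absorbance; 0% = complete reaction with DMSO and 100% = background rate lacking mevalonate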
# MLLE-PAM2 inh: blocks PAM2 peptide binding to the PABP1 MLLE domain; P11940; AID 588489; GST-MLLE / FITC-PAM2 fluorescence polarization; 360,000 tested, 0.36% active; inhibition, % at 20 µM; in the data active = inhibition above about 35%, passing the limit was not always enough;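 note: plate controls were DMSO wells with GST-MLLE for no effect and wells lacking GST-MLLE protein for full effect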
# Target sequence (P11940 whole entry, looked up, the tested form may be a part): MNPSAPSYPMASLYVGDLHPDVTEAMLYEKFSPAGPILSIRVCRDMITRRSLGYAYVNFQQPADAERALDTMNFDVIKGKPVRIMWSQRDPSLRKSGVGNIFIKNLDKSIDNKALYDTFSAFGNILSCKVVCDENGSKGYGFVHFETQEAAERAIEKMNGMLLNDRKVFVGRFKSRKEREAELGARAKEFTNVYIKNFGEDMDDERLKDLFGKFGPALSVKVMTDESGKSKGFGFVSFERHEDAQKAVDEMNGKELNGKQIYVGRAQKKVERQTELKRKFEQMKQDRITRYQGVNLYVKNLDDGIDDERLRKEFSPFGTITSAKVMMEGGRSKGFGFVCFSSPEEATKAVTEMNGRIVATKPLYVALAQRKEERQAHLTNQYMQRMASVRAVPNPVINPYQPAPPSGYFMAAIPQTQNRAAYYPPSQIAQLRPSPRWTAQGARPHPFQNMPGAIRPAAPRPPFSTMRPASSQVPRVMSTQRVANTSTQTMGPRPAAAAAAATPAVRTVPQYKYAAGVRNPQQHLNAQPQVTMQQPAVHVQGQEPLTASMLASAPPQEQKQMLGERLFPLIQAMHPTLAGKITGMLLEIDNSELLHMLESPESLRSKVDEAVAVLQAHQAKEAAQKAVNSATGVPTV
# eIF4H FP inh: inhibitors of RNA binding by human eIF4H; 290,000 tested, 0.94% active; Q15056; AID 2012; eIF4H fluorescence polarization binding assay; inhibition, % at 35 µM;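 note: calls also rest on retests at 20 µM and on dose response follow-up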
# PABP polyA inh: PABP-poly(A) binding inhibition; P11940; PABP-poly(A) RNA binding, fluorescence polarization; 290,000 tested, 1% active; calls only at 35 µM;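 note: calls also rest on retests at 20 µM and on dose response follow-up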
# PHOSPHO1 inh: inhibitors of human PHOSPHO1 phosphatase | 290,000 tested, 1.1% active | inhibition, % at 13.3 µM | Q8TCT1 | recombinant PHOSPHO1, absorbance phosphatase assay; in the data active = inhibition above about 60%
# An asterisk follows results filed as active; i = inactive; ? = inconclusive; . = not tested or not shown; + = active, no number. Unless noted, the rule behind the calls is not given here.
SMILES,HMGR II inh,MLLE-PAM2 inh,eIF4H FP inh,PABP polyA inh,PHOSPHO1 inh
Cc1ccc(S(=O)(=O)N2CCN(C(=O)COC(=O)CCOc3ccccc3)CC2)c(C)c1,.,-90.7,.,.,.
CCN(CC)CCCNC(=S)N1CCN(c2nc(-c3ccccc3)cs2)CC1,.,-116.5,4.0,i,29.0
CCn1c(N2CCN(CC(=O)c3c(C)n(C)c4ccccc34)CC2)nc2c1c(=O)[nH]c(=O)n2C,-1.5,-96.1,7.6,i,91.5*
CCn1c(-c2cc(-c3ccccc3OC)nc3ccccc23)n[nH]c1=S,-1.2,-119.7,2.0,i,13.3
Cn1cc([N+](=O)[O-])c(C(=O)Nc2ccc(-c3nc4ccccc4[nH]3)cc2)n1,12.1*,-10.3,2.9,i,-6.6
Cc1ccc(NC(=O)CSC2=C(C#N)C(c3ccc4c(c3)OCO4)C3=C(CCCC3=O)N2)c(C)c1 (stereo not given),1.0,-37.2,5.2,i,71.5*
Cc1cc(OCC(=O)OCC(=O)Nc2ccc(Cl)cn2)ccc1Cl,.,-10.6,.,.,.
CCn1c(CSc2nccn2C)nc2cc(C(=O)O)ccc21,-3.9,51.0*,114.8*,+,38.7
N#CN1C2CCC1CC(O)(c1ccccc1)C2 (stereo not given),.,15.4,.,.,.
CCCc1cc(C(=O)NNC(=S)NC(C)c2ccccc2)cs1 (stereo not given),4.5,-5.3,18.3,i,83.3*
O=C1c2ccc([N+](=O)[O-])cc2NC(c2ccco2)N1/N=C/c1ccco1 (stereo not given),.,-2.1,56.0*,i,-12.1
O=C(C[n+]1cccc2ccccc21)c1ccc(Br)cc1,.,-7.3,30.7,i,24.7
COC1=C/C(=C/c2c(N)n3cc(C)sc3nc2=O)C=CC1=O,-1.0,-147.7,60.2*,i,11.0
CN(CCc1ccccn1)C1CCCN(S(=O)(=O)c2ccc(F)c(Cl)c2)C1 (stereo not given),.,-14.6,2.9,i,46.6
COc1ccc(NC(=O)CN(C)C(=O)c2cn(-c3ccccc3)nc2-c2cccnc2)cc1,.,5.8,.,.,.
CCCn1c(SCC(=O)NC2CCCC2)nnc1-c1cccnc1,.,0.5,-3.0,i,26.9
COc1ccc(C(=O)N/C(=C\c2cn(S(=O)(=O)N(C)C)c3ccccc23)C(=O)N2CCOCC2)cc1,.,-5.0,-10.0,i,59.8
O=C1CN(CC(=O)NC2CCCc3ccccc32)CCN1 (stereo not given),.,-17.2,-3.9,i,32.6
Cc1cccc(NC(=O)c2cc(S(=O)(=O)N(C)c3ccc(F)cc3)ccc2Cl)n1,.,12.9,.,.,.
CC(=O)c1ccc(S(=O)(=O)Nc2cccc(-c3ccc(N4CCOCC4)nn3)c2)cc1,.,-8.7,.,.,.
O=C(Nc1ccccc1)Nc1ccc2ocnc2c1,17.7*,3.6,-4.6,i,28.5
c1ccc(CCc2nn3c(C4COc5ccccc5O4)nnc3s2)cc1 (stereo not given),-3.3,33.2,-0.6,i,41.6
O=C(NC(=S)Nc1cccnc1)c1cc2ccccc2o1,-1.7,40.9*,34.4,i,-17.8
COc1ccc2nc(Cl)c(C3CC(c4ccco4)=NN3C(=O)CCCC(=O)O)cc2c1 (stereo not given),.,1.1,68.0,i,12.3
COc1ccccc1C(=O)C1Nc2ccccc2-c2nnc(SC)nc2O1 (stereo not given),-2.4,22.5,-2.3,i,-8.3
SMILES,HMGR II inh,MLLE-PAM2 inh,eIF4H FP inh,PABP polyA inh,PHOSPHO1 inh
CCCOC(=O)c1cc(-c2ccc(/C=C3/C(=O)N(C)C(=O)C(C#N)=C3C)o2)ccc1Cl,.,-1.9,.,.,.
CCCCCN(C(=O)CCC(=O)OCCOc1cccc(C)c1)c1c(N)n(CCCC)c(=O)[nH]c1=O,.,-12.3,.,.,.
CC(=O)Nc1nc(N)n(-c2ccccc2)n1,-4.6,-1.2,-2.0,i,-9.3
Clc1cccc(CSc2nnc(-c3cccnc3)n2Cc2ccco2)c1,-1.5,-20.3,-1.6,i,1.4
O=c1nc(Nc2cccc(Cl)c2)oc2cc(Cl)oc(=O)c12,.,-17.4,58.0,+,42.1
CCc1ccccc1NC(=O)C1CCCN(c2ncnc3onc(-c4ccc(F)cc4)c23)C1 (stereo not given),.,2.0,3.8,i,42.6
CCN(CC)S(=O)(=O)c1ccc(N2CCOCC2)c(NC(=O)CCC2CCCCC2)c1,-1.4,39.0*,4.3,i,-6.0
CC(Sc1ccccc1)C(=O)Nc1ccc(N2CCOCC2)cc1 (stereo not given),-5.7,34.1,0.1,i,-15.7
Cc1ccc([N+](=O)[O-])cc1NC(=O)C[n+]1ccccc1,13.3*,8.9,5.7,i,41.1
CN(CC(=O)Nc1ccccc1Cl)CC(=O)c1c(N)n(Cc2ccccc2)c(=O)n(C)c1=O,.,-14.6,.,.,.
O=C(NC(=S)Nc1ccccc1Cl)c1csnn1,-3.3,27.2,0.6,i,65.0*
O=C(CSc1nnnn1-c1cccc2ccccc12)NC(C(=O)O)(c1ccccc1)c1ccccc1,1.2,-35.3,-0.8,i,-18.3
N#Cc1ccc(C(=O)N/N=C/c2cn(CC(=O)O)c3ccccc23)c(F)c1,-1.2,-126.6,1.0,i,-9.2
CCOc1cc(Br)ccc1S(=O)(=O)N1CCC(C(N)=O)CC1,-3.7,9.8,+,+,0.8
Cc1cccc(OCC(=O)NNC(=O)CCCCC(=O)NNC(=O)COc2cccc(C)c2)c1,.,-5.7,1.3,i,2.8
O=C(CN1C(=O)CCC1=O)Nc1cccc(NC(=O)CN2C(=O)CCC2=O)c1,-3.0,-9.0,-4.0,i,-22.9
COCCCN=C(c1ccco1)n1c(=S)nc(-c2ccco2)n(CCCOC)c1=S,-4.5,18.9,18.5,i,97.5*
O=[N+]([O-])c1ccc(C=CC=Cc2ccccc2)cc1,.,-78.1,.,.,.
COc1cccc(-c2csc(N3CCN(C(=O)Nc4ccc(Cl)cc4)CC3)n2)c1,9.9*,14.1,0.0,i,64.2*
CC(C)N(Cc1cnn(C)c1)C(=O)C1CCC(=O)N(CCc2cccc(F)c2)C1 (stereo not given),.,-4.4,-0.1,i,61.0*
NNC(=O)c1snnc1-c1ccccc1,.,-33.2,-11.2,i,22.6
O=C(CSCc1nc2scc(-c3cccs3)c2c(=O)[nH]1)Nc1ccccn1,.,-19.5,-0.3,i,17.6
Cn1cnc([N+](=O)[O-])c1Sc1ncccc1N,-1.9,23.7,6.4,i,101.6*
CCCCC(=O)Nc1ccc(NC(=S)NC(=O)CC(C)C)cc1OC,1.3,15.5,+,+,-14.5
COC(=O)c1ccc(NC(c2ccc(Cl)cc2)P(=O)(OC)OC)cc1 (stereo not given),2.4,-3.0,79.8*,+,-6.2
SMILES,HMGR II inh,MLLE-PAM2 inh,eIF4H FP inh,PABP polyA inh,PHOSPHO1 inh
Cc1cc2cc(C(c3nnnn3C3CCCC3)N(Cc3cccnc3)Cc3ccco3)c(=O)[nH]c2cc1C (stereo not given),-3.2,7.0,19.8,i,82.6*
CSc1cccc(NC(=S)N2CCC(N(C)C3CCCC3)CC2)c1,0.8,-40.4,2.1*,+,-12.6
CN1Cc2c(N3CCOCC3)nc(SCc3ccccc3)c(C#N)c2CC1(C)C,-5.1,39.5*,?,?,80.4*
CSc1nc(N2CCOCC2)c2c(c1C#N)CC(C(C)C)OC2 (stereo not given),.,4.3,-6.3,i,43.7
O=C(N/N=C/c1ccc(N2CCOCC2)cc1)c1ccncc1,.,-11.6,.,.,.
CN(C)c1nc(NNC(=O)c2ccccc2)nc(N(C)C)n1,.,5.8,.,.,.
Oc1ccc(N2CCN(c3ncnc4sc5c(c34)CCC5)CC2)cc1,-6.2,3.6,-6.6,i,75.2*
N#Cc1ccc(-c2ccc(Cl)cc2)nc1SCC(=O)c1cccc(Cl)c1,-1.6,-12.1,-0.5,i,75.5*
